Measured values: PubChem BioAssay
The source made the active and inactive calls. Unless noted, how the calls were made is not given here.

Columns and labels:
[1] = compounds binding Alexa647 anti-His antibody – biochemical, small-molecule microarray, 635 nm fluorescence, artefact control for SMM control protein annotation, primary screen (AID 1128); conditions: higher = more signal;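 further: score merges feature fluorescence with signal-to-noise for each printed compound spot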
[2] = tested on: Human papillomavirus type 1a E7 protein (residues 1-88); test: HPV1a E7 small-molecule binders, primary screen, biochemical, small-molecule microarray, residues 1-88, 635 nm (AID 1129); conditions: small-molecule microarray binding, fluorescence 635 nm; higher = more signal
[3] = molecular target: Focal adhesion kinase 1 (Homo sapiens) (UniProt Q05397); test: PTK2 protein binding on printed compound slides – biochemical, small-molecule microarray, 635/667 nm fluorescence, BSA, DTT, primary screen (AID 1130); conditions: 635 nm fluorescence, higher = more signal;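 further: composite of spot emission at 667 nm and signal to noise over triplicate slides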
[4] = tested on: Fibrinogen (Alexa647-labelled); test: Alexa647-fibrinogen binding to printed small molecules – biochemical, small-molecule microarray, 635/667 nm fluorescence, artefact control for SMM control-protein annotation, profiling panel (AID 1131); conditions: fibrinogen-A647 binding fluorescence, higher = more signal;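 further: z-score merges 667 nm fluorescence with per-spot signal-to-noise over triplicate slides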
[5] = molecular target: Follistatin (Homo sapiens) (UniProt P19883); test: FST protein binding to printed compounds – biochemical, small-molecule microarray, 635/667 nm fluorescence, primary screen (AID 1132); conditions: 635 nm fluorescence, higher = more signal
[6] = molecular target: Fibroblast growth factor 2 (Homo sapiens) (UniProt P09038); test: basic fibroblast growth factor binding to printed compounds – biochemical, small-molecule microarray, 635/667 nm fluorescence, primary screen (AID 1133); conditions: FGF2, fluorescence 635/667, higher = more signal
[7] = JC-1 mitochondrial potential readout, lung cancer cells – cell-based, A549, JC-1 fluorescence, basal, 24 h, 100 nL, profiling panel (AID 1138); conditions: higher = more signal;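 further: A549 lung adenocarcinoma cells under basal conditions with no added stimulus; test concentration not given here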
[8] = tested on: Lefty1; test: Lefty1 protein binding to printed compounds – biochemical, small-molecule microarray, 635/667 nm fluorescence, primary screen (AID 1139); conditions: fluorescence 635/667, higher = more signal
[9] = tested on: wheat germ agglutinin (Triticum aestivum), Alexa647-labelled; test: Alexa647-WGA lectin binding to printed small molecules – biochemical, small-molecule microarray, 635/667 nm fluorescence, artefact control for SMM control-protein annotation, profiling panel (AID 1140); conditions: WGA-A647 binding, 635 nm fluorescence, higher = more signal;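 further: score merges 667 nm feature emission with signal to noise over triplicate slides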
[10] = molecular target: Luciferin 4-monooxygenase (Photinus pyralis) (UniProt P08659); test: inhibition of purified Photinus pyralis luciferase – biochemical, luminescence, purified enzyme, 2006 set, primary screen (AID 1141); conditions: purified firefly luciferase, SteadyGlo luminescence, 30 min; higher = more signal, called active from +8 up or from −8 down;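 further: cell-free assay with purified firefly luciferase at 100 ng per well in PBS; test concentration not given here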
[11] = tested on: Wnt5a (protein binding on small-molecule microarray); test: small molecules binding Wnt5a protein – biophysical, small-molecule microarray, 635/667 nm fluorescence, primary screen (AID 1142); conditions: 635 nm fluorescence, higher = more signal;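 further: fluorescence read at 667 nm with signal to noise per printed feature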
[12] = ATP-based viability of Huh7 replicon cells – cell-based, CellTiter-Glo luminescence, basal, 48 h, cytotoxicity control for HCV replication inhibitor project, primary screen (AID 1143); conditions: higher = more signal, called active from +8 up or from −8 down;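 further: Huh7 hepatoma cells carrying a hepatitis C replication reporter with no stimulus; test concentration not given here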
[13] = Pseudomonas biofilm growth suppression – PAO1 strain, BacTiter-Glo luminescence, LB-PBS, primary screen (AID 1144); conditions: P. aeruginosa PAO1 biofilm, 12 h, higher = more signal
[14] = basal CRE-LacZ reporter activity in PC12 – cell-based, unstimulated, primary screen (AID 1145); conditions: no forskolin, luminescence, 4.5 h, higher = more signal, called active from +8 up or from −8 down
[15] = forskolin-driven CRE-LacZ activity in PC12 – cell-based, CRE-LacZ reporter, forskolin-stimulated, primary screen (AID 1146); conditions: luminescence, 4.5 h, higher = more signal, called active from +8 up or from −8 down;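 further: PC12 cells with 6xCRE LacZ reporter stimulated by forskolin 10 µM; beta-galactosidase reporter signal reflecting CREB driven transcription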
[16] = molecular target: Streptavidin (Streptomyces avidinii) (UniProt P22629); test: compounds binding control protein streptavidin – biophysical, small-molecule microarray, 635/667 nm fluorescence, artefact control for SMM compound annotation, primary screen (AID 1147); conditions: higher = more signal;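 further: signal reflects streptavidin binding to arrayed compounds as a control protein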
[17] = probe aInhba binding on compound microarray – biochemical, small-molecule microarray, 635/667 nm fluorescence, primary screen (AID 1148); conditions: higher = more signal;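 further: score merges 667nm spot fluorescence with signal-to-noise for antibody binding to printed compounds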
[18] = molecular target: Torsin-1A (Homo sapiens) (UniProt O14656); test: TOR1A wild-type binding on microarray – cell lysate, small-molecule microarray, lysate, 635/667 nm, primary screen (AID 1149); conditions: COS7 hTOR1A-WT lysate, 635 nm fluorescence, higher = more signal
[19] = molecular target: Torsin-1A (Homo sapiens) (UniProt O14656); test: torsin A mutant lysate binding on microarrays – cell lysate, small-molecule microarray, COS7 lysate, 635/667 nm fluorescence, primary screen (AID 1150); conditions: COS7 hTOR1A mutant lysate, 635 nm fluorescence, higher = more signal;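 further: score pools 667 nm emission and signal to noise measuring lysate protein binding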
[20] = tested on: Sonic hedgehog protein (Shh); test: Sonic hedgehog microarray binding compounds – biochemical, small-molecule microarray, 635/667 nm fluorescence, primary screen (AID 1151); conditions: 635 nm fluorescence, higher = more signal;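 further: Shh protein binding to compounds spotted on small-molecule microarray slides; score combines spot fluorescence intensity with signal-to-noise across triplicate slides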

Chain of Follistatin (Homo sapiens) (P19883 whole entry, looked up): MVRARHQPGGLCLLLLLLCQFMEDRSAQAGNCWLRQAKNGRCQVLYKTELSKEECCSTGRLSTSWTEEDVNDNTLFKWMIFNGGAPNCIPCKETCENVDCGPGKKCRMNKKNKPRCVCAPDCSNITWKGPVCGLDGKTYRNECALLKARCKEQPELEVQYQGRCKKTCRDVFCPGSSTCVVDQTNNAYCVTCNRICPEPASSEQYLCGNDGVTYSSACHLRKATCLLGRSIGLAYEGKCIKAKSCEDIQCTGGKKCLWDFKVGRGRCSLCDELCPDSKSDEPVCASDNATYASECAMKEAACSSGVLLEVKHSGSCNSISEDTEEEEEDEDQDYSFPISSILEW
Chain of Fibroblast growth factor 2 (Homo sapiens) (P09038 whole entry, looked up): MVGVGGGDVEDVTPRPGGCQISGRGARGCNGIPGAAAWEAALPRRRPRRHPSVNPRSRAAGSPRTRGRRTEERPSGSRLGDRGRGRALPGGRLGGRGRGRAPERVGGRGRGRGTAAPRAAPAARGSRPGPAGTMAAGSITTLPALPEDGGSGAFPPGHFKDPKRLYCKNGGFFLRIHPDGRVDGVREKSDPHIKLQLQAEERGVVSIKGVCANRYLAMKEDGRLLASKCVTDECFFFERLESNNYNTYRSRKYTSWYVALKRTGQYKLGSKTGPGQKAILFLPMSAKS
Chain of Luciferin 4-monooxygenase (Photinus pyralis) (P08659 whole entry, looked up): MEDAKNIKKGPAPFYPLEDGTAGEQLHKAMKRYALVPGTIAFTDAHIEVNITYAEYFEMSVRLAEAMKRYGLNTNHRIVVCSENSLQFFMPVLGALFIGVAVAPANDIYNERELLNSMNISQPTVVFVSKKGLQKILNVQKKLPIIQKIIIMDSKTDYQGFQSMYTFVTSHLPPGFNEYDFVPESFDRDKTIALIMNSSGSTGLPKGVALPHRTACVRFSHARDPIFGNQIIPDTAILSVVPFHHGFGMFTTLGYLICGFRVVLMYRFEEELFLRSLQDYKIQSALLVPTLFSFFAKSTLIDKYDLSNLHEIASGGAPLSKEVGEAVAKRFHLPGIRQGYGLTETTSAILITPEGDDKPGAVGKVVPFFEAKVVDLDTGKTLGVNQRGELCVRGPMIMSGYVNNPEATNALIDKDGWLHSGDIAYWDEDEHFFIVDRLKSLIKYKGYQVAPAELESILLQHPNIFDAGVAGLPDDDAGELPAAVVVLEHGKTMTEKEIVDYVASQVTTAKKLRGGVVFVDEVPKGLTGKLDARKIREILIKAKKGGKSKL
Chain of Focal adhesion kinase 1 (Homo sapiens) (Q05397 whole entry, looked up): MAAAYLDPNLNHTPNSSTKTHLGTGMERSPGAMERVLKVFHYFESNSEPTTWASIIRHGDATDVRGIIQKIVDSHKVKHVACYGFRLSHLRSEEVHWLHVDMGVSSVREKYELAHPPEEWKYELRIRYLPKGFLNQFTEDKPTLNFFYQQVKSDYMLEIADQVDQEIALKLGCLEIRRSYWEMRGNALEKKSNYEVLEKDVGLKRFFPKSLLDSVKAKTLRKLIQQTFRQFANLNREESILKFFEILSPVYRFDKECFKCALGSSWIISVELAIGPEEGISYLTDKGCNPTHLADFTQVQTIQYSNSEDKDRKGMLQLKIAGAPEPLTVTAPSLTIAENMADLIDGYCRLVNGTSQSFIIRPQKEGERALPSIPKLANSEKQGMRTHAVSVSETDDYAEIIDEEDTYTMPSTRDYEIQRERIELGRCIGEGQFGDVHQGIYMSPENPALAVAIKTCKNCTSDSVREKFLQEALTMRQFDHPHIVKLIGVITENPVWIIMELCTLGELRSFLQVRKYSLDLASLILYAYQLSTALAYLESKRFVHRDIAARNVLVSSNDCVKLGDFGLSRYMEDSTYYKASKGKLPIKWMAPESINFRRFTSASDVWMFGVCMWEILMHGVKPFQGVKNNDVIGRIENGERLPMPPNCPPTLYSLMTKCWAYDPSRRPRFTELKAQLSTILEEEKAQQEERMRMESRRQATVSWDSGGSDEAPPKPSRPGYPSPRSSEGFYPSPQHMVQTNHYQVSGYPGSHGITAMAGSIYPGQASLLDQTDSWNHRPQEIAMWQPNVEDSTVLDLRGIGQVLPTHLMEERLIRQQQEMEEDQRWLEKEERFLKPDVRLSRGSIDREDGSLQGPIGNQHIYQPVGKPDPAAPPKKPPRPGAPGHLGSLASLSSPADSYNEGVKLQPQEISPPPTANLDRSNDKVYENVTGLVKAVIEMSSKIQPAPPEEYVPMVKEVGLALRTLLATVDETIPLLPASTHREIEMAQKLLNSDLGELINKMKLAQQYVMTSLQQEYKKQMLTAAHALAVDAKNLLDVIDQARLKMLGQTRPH
Chain of Streptavidin (Streptomyces avidinii) (P22629 whole entry, looked up): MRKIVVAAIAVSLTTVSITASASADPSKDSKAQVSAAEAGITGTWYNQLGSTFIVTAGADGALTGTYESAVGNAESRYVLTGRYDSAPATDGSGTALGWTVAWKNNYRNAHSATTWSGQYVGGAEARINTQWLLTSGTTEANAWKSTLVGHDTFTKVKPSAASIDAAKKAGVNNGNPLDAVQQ
Chain of Torsin-1A (Homo sapiens) (O14656 whole entry, looked up): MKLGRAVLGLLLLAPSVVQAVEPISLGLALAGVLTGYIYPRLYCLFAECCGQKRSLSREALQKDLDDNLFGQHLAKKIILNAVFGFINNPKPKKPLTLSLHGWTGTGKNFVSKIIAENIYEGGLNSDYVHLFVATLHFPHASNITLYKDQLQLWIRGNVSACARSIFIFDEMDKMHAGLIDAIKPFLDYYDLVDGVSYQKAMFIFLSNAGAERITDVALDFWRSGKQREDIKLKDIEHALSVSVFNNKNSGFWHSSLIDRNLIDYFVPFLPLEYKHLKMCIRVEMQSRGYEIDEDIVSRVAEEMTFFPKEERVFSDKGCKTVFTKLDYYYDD

Compound | composite z-score [1] | composite z-score [2] | composite z-score [3] | composite z-score [4] | composite z-score [5] | composite z-score [6] | z-score [7] | composite z-score [8] | composite z-score [9] | z-score [10] | composite z-score [11] | z-score [12] | z-score [13] | z-score [14] | z-score [15] | composite z-score [16] | composite z-score [17] | composite z-score [18] | composite z-score [19] | composite z-score [20]
C=C(COC)/C(=C/C[C@H](OC(C)=O)c1ccc(OCCO)cc1)c1cc(C(=O)OC)ccc1OC | 0.544 | 1.07 | 0.514 | 0.436 | 1.35 | 1.67 | 2.8 | 1.66 | 0.395 | -1.71 (inactive) | 0.39 | -0.519 (inactive) | -0.339 (inactive) | 13.8 (active) | 0.696 (inactive) | -0.313 | 0.0566 | 2.01 | 0.524 | 1.92
CC(=O)NCCCC[C@@H]1NC(=O)[C@@H]2C[C@H](C(=O)NCCCC[N+](C)(C)C)[C@H](c3ccc(O)cc3)N2C1=O | 3.1 | -0.882 | -0.218 | 0.764 | 1.48 | 1.73 | -1.12 | 1.49 | -0.23 | -0.174 (inactive) | 0.522 | -2.24 (inactive) | -0.279 (inactive) | -0.122 (inactive) | -0.528 (inactive) | -0.146 | 0.242 | 0.804 | 0.547 | 2.24
COc1cccc(/C=C/C=O)c1 | 0.0592 | 0.203 | -0.0159 | -1.77 | 0.261 | 0.316 | 1.47 | -0.0262 | 0.205 | -1.36 (inactive) | 0.279 | -0.0204 (inactive) | -0.301 (inactive) | 0.0026 (inactive) | 0.599 (inactive) | -0.283 | 0.156 | 0.582 | 0.351 | 0.0757
COCC1=C2[C@@H](CCc3ccccc3)OB(O)C[C@@H]2[C@@H]2C(=O)C=CC(=O)[C@@H]2C1 | 1.39 | 0.736 | 0.238 | 0.0217 | 0.648 | 0.519 | -1.23 | 0.654 | 0.982 | -3.14 (inactive) | 0.0021 | -1.9 (inactive) | 0.353 (inactive) | 19.2 (active) | 22.8 (active) | 0.55 | 0.0212 | 0.246 | 0.292 | 0.963
CC(=O)NCCCC[C@@H]1NC(=O)[C@H]2C[C@@H](C(=O)NCCCC[N+](C)(C)C)[C@@H](c3cccc(OCCO)c3)N2C1=O | 1.57 | -0.416 | 0.191 | 0.231 | 1.47 | 1.85 | 0.584 | 1.71 | 0.552 | -1.42 (inactive) | 0.975 | -1.62 (inactive) | 0.481 (inactive) | -0.667 (inactive) | 0.451 (inactive) | -0.296 | 0.0031 | 1.07 | 2.34 | 2.18
C=CCC(OC(C)=O)[C@@H]1[C@@H](N(Cc2cccc3ccccc23)C(=O)c2cccc3ccccc23)c2cc(OCCCO)ccc2N1C(=O)c1ccc(-c2ccccc2)cc1 (stereo not given in full) | -0.123 | -0.14 | 0.0614 | 0.643 | 0.693 | 0.497 | -0.338 | 0.0548 | 0.0915 | 0.337 (inactive) | -0.0964 | -1.56 (inactive) | 1.21 (inactive) | -0.113 (inactive) | 1.24 (inactive) | 0.116 | 0.0543 | -0.104 | 0.292 | 0.556
OCCCC1=CC(c2ccc(CN3CCCC3)cc2)N(Cc2sc3ccccc3c2Cl)CC1 (stereo not given) | 2.68 | 1.07 | 0.609 | 0.311 | 1.19 | 1.38 | 2.11 | 0.649 | 0.483 | -1.01 (inactive) | 0.774 | -2.99 (inactive) | 0.00672 (inactive) | 0.96 (inactive) | -0.134 (inactive) | 0.37 | 0.0633 | 0.598 | 0.842 | 1.46
COc1cc2c(cc1O)C(C)N(Cc1ccc([N+](=O)[O-])o1)CC2 (stereo not given) | 1.63 | 1.1 | 0.243 | 0.824 | 0.542 | 0.18 | 0.275 | 0.18 | 0.918 | -0.0107 (inactive) | 0.322 | 0.143 (inactive) | -0.158 (inactive) | -0.258 (inactive) | 1.6 (inactive) | 0.97 | 0.303 | 0.682 | 0.897 | 0.0196
O=C1OCCC/C=C\[C@H]2OC34C=CCN(CCN5CCOCC5)C(=O)[C@H]3N(CCCCCCO)C(=O)[C@@H]4C12 (stereo not given in full) | 3.45 | 0.167 | -0.447 | -0.613 | -0.318 | -0.25 | 1.13 | 0.337 | 0.33 | -1.05 (inactive) | -0.089 | -0.129 (inactive) | -1.18 (inactive) | 0.325 (inactive) | -0.0772 (inactive) | -0.215 | -0.0791 | 0.944 | -0.404 | 0.837
COCCCNC(=O)[C@@]1(Cc2ccccc2N=[N+]=[N-])COC(c2ccc(OCCCO)cc2)=N1 | 1.47 | 1.22 | 0.614 | 0.967 | 0.773 | -0.186 | 0.961 | -0.351 | 0.976 | -2.1 (inactive) | 0.926 | -1.63 (inactive) | 0.53 (inactive) | -0.641 (inactive) | -0.849 (inactive) | 1.63 | 0.0184 | 0.308 | 0.614 | -0.676
